What follows are sequences tested against T1, FLI1 (Homo sapiens, UniProt Q01543 1-452) (assay: DAPPL (digital affinity profiling via proximity ligation, sequencing); 10 mM Tris-HCl pH 7.5, 50 mM NaCl, 1 mM DTT, 4% glycerol, room temperature, 30 min; GST-TFs on glutathione beads, 16-mer random dsDNA library, 0.1% formaldehyde crosslink after washing; high values mean tight binding). Conditions: protein: recombinant; tags: N-terminal GST; dsDNA, one strand shown.
T1 sequence: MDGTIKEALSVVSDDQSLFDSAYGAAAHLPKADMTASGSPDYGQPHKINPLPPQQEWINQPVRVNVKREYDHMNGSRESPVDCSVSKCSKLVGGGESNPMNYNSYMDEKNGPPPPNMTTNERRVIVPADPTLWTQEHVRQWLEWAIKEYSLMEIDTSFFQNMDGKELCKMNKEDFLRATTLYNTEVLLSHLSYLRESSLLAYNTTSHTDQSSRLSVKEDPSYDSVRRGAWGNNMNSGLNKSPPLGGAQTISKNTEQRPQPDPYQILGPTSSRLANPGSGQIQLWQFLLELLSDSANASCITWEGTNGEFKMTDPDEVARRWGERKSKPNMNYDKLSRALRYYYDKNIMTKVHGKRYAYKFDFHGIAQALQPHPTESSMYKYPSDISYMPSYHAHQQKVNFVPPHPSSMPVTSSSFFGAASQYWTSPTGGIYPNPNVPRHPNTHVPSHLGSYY
Method in brief: (§1)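 Each value of binding signal is a hexamer's read frequency for a factor divided by the same hexamer's frequency in the tag-only sample. Barcoded, bead-captured GST fusions of human transcription factors made in yeast were pooled with that sample and incubated with 200 nmole of a random double-stranded 16-mer DNA library in Tris/NaCl/DTT/glycerol buffer at room temperature for 30 min. Washing, 0.1% formaldehyde crosslinking, proximity ligation, PCR and Illumina NextSeq500 sequencing followed.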

Point of comparison: GTTCCC, binding signal 1.36 fold enrichment (6-mer frequency, TF over GST control). Against it:
- TAGAAA — lower, 1.1 fold enrichment (6-mer frequency, TF over GST control)
- GTTTTG — lower, 1.19 fold enrichment (6-mer frequency, TF over GST control)
- TCCGTC — lower, 1.24 fold enrichment (6-mer frequency, TF over GST control)
- CAAACT — lower, 1.18 fold enrichment (6-mer frequency, TF over GST control)
- GACTAC — lower, 1.17 fold enrichment (6-mer frequency, TF over GST control)
- ACTCAT — higher, 1.47 fold enrichment (6-mer frequency, TF over GST control)
- TATAGA — lower, 1.02 fold enrichment (6-mer frequency, TF over GST control)
- TTAAAT — lower, 1.17 fold enrichment (6-mer frequency, TF over GST control)
- TCGTTC — lower, 1.17 fold enrichment (6-mer frequency, TF over GST control)
- TGTAGC — lower, 1.1 fold enrichment (6-mer frequency, TF over GST control)
- CACATT — lower, 1.3 fold enrichment (6-mer frequency, TF over GST control)
- CAGCTT — lower, 1.2 fold enrichment (6-mer frequency, TF over GST control)
- AATTCA — lower, 1.29 fold enrichment (6-mer frequency, TF over GST control)
- ATGGAC — lower, 1.21 fold enrichment (6-mer frequency, TF over GST control)
- TACTCG — lower, 1.33 fold enrichment (6-mer frequency, TF over GST control)
- TGGTAG — lower, 1.1 fold enrichment (6-mer frequency, TF over GST control)
- GGTACT — lower, 1.25 fold enrichment (6-mer frequency, TF over GST control)
- TAGAAG — lower, 1.05 fold enrichment (6-mer frequency, TF over GST control)
- CTAGGC — lower, 1.17 fold enrichment (6-mer frequency, TF over GST control)
- CGCTCT — higher, 1.39 fold enrichment (6-mer frequency, TF over GST control)
- GTCCCG — lower, 1.29 fold enrichment (6-mer frequency, TF over GST control)
- ACCTGA — lower, 1.06 fold enrichment (6-mer frequency, TF over GST control)
- TACGCA — lower, 1.18 fold enrichment (6-mer frequency, TF over GST control)
- CACGCG — lower, 1.32 fold enrichment (6-mer frequency, TF over GST control)
- CCACTG — lower, 1.16 fold enrichment (6-mer frequency, TF over GST control)
- TTATAG — lower, 1.13 fold enrichment (6-mer frequency, TF over GST control)
- CCGGCA — higher, 1.38 fold enrichment (6-mer frequency, TF over GST control)
- CTTTAG — lower, 1.27 fold enrichment (6-mer frequency, TF over GST control)
- TCCGGA — higher, 2.58 fold enrichment (6-mer frequency, TF over GST control)
- ATGTCA — lower, 1.14 fold enrichment (6-mer frequency, TF over GST control)
- AATTCT — higher, 1.4 fold enrichment (6-mer frequency, TF over GST control)
- TCTGAC — lower, 1.26 fold enrichment (6-mer frequency, TF over GST control)
- GAATCC — lower, 1.15 fold enrichment (6-mer frequency, TF over GST control)
- CGTCCC — lower, 1.3 fold enrichment (6-mer frequency, TF over GST control)
- TCTTCA — higher, 1.43 fold enrichment (6-mer frequency, TF over GST control)
- AACTAT — higher, 1.37 fold enrichment (6-mer frequency, TF over GST control)
- CGAAGC — higher, 1.39 fold enrichment (6-mer frequency, TF over GST control)
- CCTGCC — lower, 1.17 fold enrichment (6-mer frequency, TF over GST control)
- ATTGCT — lower, 1.24 fold enrichment (6-mer frequency, TF over GST control)

The sequences below were run against T2, ELK1 (Homo sapiens, UniProt P19419 1-428) in the same assay as above. Conditions: protein: recombinant; tags: N-terminal GST; dsDNA, one strand shown.
T2 sequence: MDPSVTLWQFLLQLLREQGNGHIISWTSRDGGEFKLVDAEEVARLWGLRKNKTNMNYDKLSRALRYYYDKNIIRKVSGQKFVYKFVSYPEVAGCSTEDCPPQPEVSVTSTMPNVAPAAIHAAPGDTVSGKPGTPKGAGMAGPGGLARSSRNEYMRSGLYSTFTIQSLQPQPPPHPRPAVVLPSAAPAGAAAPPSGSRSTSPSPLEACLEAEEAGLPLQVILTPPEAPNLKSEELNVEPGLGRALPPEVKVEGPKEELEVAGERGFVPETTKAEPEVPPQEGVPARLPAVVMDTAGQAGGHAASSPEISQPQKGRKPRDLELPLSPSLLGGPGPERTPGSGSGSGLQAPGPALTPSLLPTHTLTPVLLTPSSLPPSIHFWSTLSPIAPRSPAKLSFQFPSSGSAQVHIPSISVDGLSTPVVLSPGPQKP
Method in brief: as §1

Point of comparison: TGGTAG, binding signal 1.02 fold enrichment (6-mer frequency, TF over GST control). Against it:
- TAGAAA — higher, 1.03 fold enrichment (6-mer frequency, TF over GST control)
- GTTTTG — higher, 1.17 fold enrichment (6-mer frequency, TF over GST control)
- TCCGTC — higher, 1.43 fold enrichment (6-mer frequency, TF over GST control)
- CAAACT — higher, 1.14 fold enrichment (6-mer frequency, TF over GST control)
- GACTAC — higher, 1.19 fold enrichment (6-mer frequency, TF over GST control)
- ACTCAT — higher, 1.34 fold enrichment (6-mer frequency, TF over GST control)
- TATAGA — higher, 1.07 fold enrichment (6-mer frequency, TF over GST control)
- TTAAAT — higher, 1.11 fold enrichment (6-mer frequency, TF over GST control)
- TCGTTC — higher, 1.15 fold enrichment (6-mer frequency, TF over GST control)
- TGTAGC — higher, 1.16 fold enrichment (6-mer frequency, TF over GST control)
- CACATT — higher, 1.16 fold enrichment (6-mer frequency, TF over GST control)
- CAGCTT — higher, 1.27 fold enrichment (6-mer frequency, TF over GST control)
- AATTCA — higher, 1.23 fold enrichment (6-mer frequency, TF over GST control)
- ATGGAC — higher, 1.22 fold enrichment (6-mer frequency, TF over GST control)
- TACTCG — higher, 1.29 fold enrichment (6-mer frequency, TF over GST control)
- GGTACT — higher, 1.21 fold enrichment (6-mer frequency, TF over GST control)
- TAGAAG — higher, 1.19 fold enrichment (6-mer frequency, TF over GST control)
- CTAGGC — higher, 1.1 fold enrichment (6-mer frequency, TF over GST control)
- CGCTCT — higher, 1.25 fold enrichment (6-mer frequency, TF over GST control)
